Bioassay records (PubChem BioAssay)
VACV mCherry inh: qHTS for Stage-Specific Inhibitors of Vaccinia Orthopoxvirus: mCherry Reporter Primary qHTS. Vaccinia virus mCherry reporter infection, fluorescence. actives 0.63% (n = 310,000). AID 720579, 2013. Potency, µM (top dose mostly 36.5 µM), usual class: inhibitors; calls by dose curve; tested in A549 cells; further: nearly all actives have a fitted effect of over 35% in size
Vaccinia Venus: qHTS for Stage-Specific Inhibitors of Vaccinia Orthopoxvirus: Venus Reporter Primary qHTS; actives 0.46% (n = 330,000); Vaccinia virus Venus reporter expression, fluorescence; Potency, µM (series often up to 36.5 µM), actives largely listed as inhibitors; calls by dose curve; tested in A549 cells; further: nearly all actives have a fitted effect of over 30% in size
Marburg entry inh: qHTS for inhibitors of binding or entry into cells for Marburg Virus; Marburg virus pseudotyped entry inhibition, cell reporter; actives 1.8% (n = 300,000); Potency, µM (series often up to 37.8 µM), usual class: inhibitors; calls by dose curve; tested in HEK293 cells
LASV entry inh: qHTS for Inhibitors of binding or entry into cells for Lassa Virus. actives 1.2% (n = 300,000). Potency, µM (series often up to 37.9 µM), actives largely listed as inhibitors. Lassa virus pseudotype entry inhibition, cell reporter; calls by dose curve; tested in HEK293 cells; further: nearly all actives have a fitted effect of over 50% in size
Hits are given with their value; i = inactive; ? = inconclusive; nt = no result shown; [ ] = dose if it differs, or a comment. Shown are actives, neighbours in structure and some others; about 2.5% of the full set was active somewhere.

SMILES	VACV mCherry inh	Vaccinia Venus	Marburg entry inh	LASV entry inh
Cn1c(C(=O)N2CCCC(C(=O)NCCCSC3CCCCC3)C2)cc2sccc21 (stereo not drawn)	i	?	?	13µM
COc1ccc(C(C)=O)c(Oc2cc(NN3CCCCC3)c([N+](=O)[O-])cc2[N+](=O)[O-])c1	?	3.16µM	nt	nt
COc1ccccc1CN1CCOc2ccc(CN3CCC(Oc4cccnc4)CC3)cc2C1	i	i	nt	nt
CN(C)c1ccc(/C=C/c2ccnc3c(-c4ccccc4)cccc23)cc1	i	i	nt	nt
Cc1ccc2[nH]c(=O)c(CN(Cc3ccccc3)Cc3nnnn3C3CCCC3)cc2c1	?	i	18µM	i
c1ccc2sc(SCc3ccc(-c4nnco4)cc3)nc2c1	i	i	?	11.2µM
O=C(NC1CCC(n2cc(C(=O)NC3CC3)nn2)CC1)C(=O)c1ccccc1 (stereo not drawn)	i	i	nt	nt
COc1ccc(C(=O)C=Cc2ccc(OCc3ccccc3)c(OC)c2)cc1OC	?	11.2µM	nt	nt
CN(C)CCN(Cc1ccco1)C(=O)c1cc2c(Cl)nc3ccccc3c2s1	nt	nt	15µM	i
CC(=O)N(C(C)=O)c1ncnc2c1c(-c1ccc(Cl)cc1)nn2C(C)(C)C	?	?	?	15.8µM
COC(=O)N(C=Cc1ccc(OC)cc1)CCc1ccc(OC)c(OC)c1	nt	nt	i	nt
C[C@@H](CN1CCN(C)CC1)OC(=O)c1ccc(Cl)cc1Cl	nt	nt	i	nt
CCOC(=O)C1(CCOc2ccccc2)CCN(Cc2cccn2-c2ncccn2)CC1	i	i	8.9µM	?
COC(=O)C(O)(c1ccc(NC(=S)NC(=O)c2ccc(Cl)cc2Cl)c(C)c1)C(F)(F)F (stereo not drawn)	?	?	?	5.8µM
COc1cc2c(C#N)c(N3CCN(c4ccccc4OC)CC3)nc(N)c2c(N)n1	nt	?	?	11µM
O=C(NCc1ccco1)c1cc2cc3ccc(Cl)cc3nc2o1	?	?	?	17.8µM
CCOC(=O)NN=C1C[C@@H](O)[C@@H](O)[C@@H]2[C@H]3C(=O)N(Cc4ccccc4)C(=O)[C@@H]3CC[C@@H]12	nt	nt	i	nt
Cc1ccc(NC(=O)CSc2nn(-c3ccccc3)c(=S)s2)cc1S(=O)(=O)N(C)C	?	?	7.31µM	?
Cc1ccc(Nc2nc(N3CCOCC3)nc(N3CCOCC3)n2)cc1	i	i	1.2µM	i
Cc1ccc(COc2ccccc2-c2cc(C(=O)N/N=C/c3cccnc3)[nH]n2)cc1	?	i[7.34 µM]	?	8.9µM
COC(=O)c1c(NC(=O)C2CCCCC2)sc2c1CCN(C(C)C)C2	i	i	nt	nt
Cc1cc(C)c2c(n1)NCCC2	i	i	nt	nt
COc1ccc(OC)c(-c2ccnc(-n3ncc(C(=O)N4CCN(CCO)CC4)c3C3CC3)n2)c1	i	i	nt	nt
N#CC(C#N)=NNc1ccc(-n2ccc(C(F)(F)F)n2)cc1	?	?	3.16µM	?
CC(C)(C)OC(=O)C(Cc1ccc(OC(C)(C)C)cc1)NC(=O)CNC(=O)OCc1ccccc1 (stereo not drawn)	11.2µM	?	?	?
SMILES	VACV mCherry inh	Vaccinia Venus	Marburg entry inh	LASV entry inh
O=C(O)c1ccc(N=Nc2c(O)[nH]c3ccccc23)cc1	i	i	1.78µM	5.01µM
CC(C)NS(=O)(=O)c1ccc2[nH]c3nc(SCC(=O)Nc4ccc(F)c(F)c4)nnc3c2c1	i	i	nt	nt
C[C@@H]1O[C@@H](O[C@H]2C[C@@H](O)[C@]3(CO)[C@H]4[C@H](O)C[C@]5(C)[C@@H](C6COC(=O)C6)CC[C@]5(O)[C@@H]4CC[C@]3(O)C2)[C@H](O)[C@H](O)[C@H]1O (stereo partly drawn)	1.12µM	1.12µM	?	1.64µM
O=C(C1CC1)N1CCN(c2ccnc3cc(Cl)ccc23)CC1	i	i	i	i
CCN(CC)c1ccc(/C=N/N(c2ccccc2)c2ccccc2)c(O)c1	i	i	?	?
CC1CN(C(=O)c2cccc(S(=O)(=O)N3CCN(c4ccc(F)cc4)CC3)c2)CC(C)O1 (stereo not drawn)	i	i	i	?
Cc1ccc(OCc2nnc(SCc3cc(=O)[nH]c4ccccc34)o2)cc1	nt	nt	i	i
CCOc1cc(/C=N/NC(=O)Cc2ccc(C(F)(F)F)cc2[N+](=O)[O-])c(Br)cc1OC	i	i	i	i
COc1cccc(-n2nc(C#N)c(Cl)cc2=O)c1	?	18µM	?	?
FC(F)(F)c1nnc(-c2ccccc2)nc1Sc1ccc(Cl)cc1	nt	nt	14.6µM	?
COc1ccccc1-c1cc(-c2ccccc2)nc(SC(C(N)=O)c2ccccc2)c1C#N (stereo not drawn)	?	?	15µM	?
CC12CCC3c4ccc(OC(=O)N(CCCl)CCCl)cc4CCC3C1CCC2O (stereo not drawn)	i	?	?	5.6µM
